This is an account of results in PubChem BioAssay.

SMILES strings stand for the structures.

This test deals with Noggin (protein binding on small-molecule microarray). Put plainly: Noggin binders on small-molecule microarray, primary screen, biochemical, 635/667 nm fluorescence (AID 1095).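 Also: score merges 667 nm feature fluorescence with signal to noise over triplicate slides.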 As to conditions: 635 nm fluorescence, higher = more signal.
Take `COc1cc2c(cc1O)C(C)N(Cc1ccc([N+](=O)[O-])o1)CC2` (stereo not given): the composite z-score came to 0.142.

Turning to `COCCOC(=O)N1C(=O)[C@@]2(c3cc(C#Cc4ccc(OC)cc4)ccc31)[C@H](c1ccc(O)cc1)N1[C@H](c3ccccc3)[C@H](c3ccccc3)OC(=O)[C@H]1[C@@H]2C(=O)N1CCCCCCC1`, the composite z-score was 0.332.

As for `COc1ccc([Si](C)(C)[C@@H]2[C@@H](CC(=O)N(CCO)Cc3ccccc3)O[C@]3(C(=O)N(Cc4cccc(N5C(=O)c6cccc7cccc5c67)c4)c4ccccc43)[C@H]2C)cc1`, the composite z-score amounted to 1.33.

`Cc1ccc(S[C@]2(C(=O)O)CC(=O)N(Cc3ccccc3Cl)[C@@H]2c2ccc(CO)cc2I)cc1` came in with a composite z-score of -0.678.

Turning to `COC(=O)C1=CC(CCCO)=CC(C2CC2)N(C)C=C1C(=O)OC` (stereo not given), the composite z-score was -0.178.

On to `COCCOC(=O)N1C(=O)[C@@]2(c3cc(C#CCC(C(=O)OC)C(=O)OC)ccc31)[C@H](C(=O)N1CCc3cc(OC)c(OC)cc3C1)[C@H]1C(=O)O[C@H](c3ccccc3)[C@H](c3ccccc3)N1[C@@H]2c1ccc(OCCO)cc1`, for which the composite z-score is 1.4.

Turning to `COc1ccc([Si](C)(C)[C@H]2[C@H](CCO)O[C@@]3(C(=O)N(Cc4cccc(N5C(=O)COc6ccccc65)c4)c4ccccc43)[C@@H]2C)cc1`, the composite z-score came out at 0.164.

As to `CN(C)CCCNC(=O)[C@@]1(C)c2ccccc2C(=O)N(Cc2ccccc2)[C@H]1c1ccc(CO)cc1`, the composite z-score worked out at 0.0474.

As for `COC(=O)c1c2oc(c1C(=O)OC)C(=O)N(Cc1ccccc1)Cc1cn(nn1)C[C@H](Cc1ccccc1)NC(=O)N[C@H](CO)CC2`, the composite z-score was 0.698.

With `[N-]=[N+]=NCc1ccccc1[C@H]1OC(c2ccc(OCCCO)cc2)=N[C@@]1(CCS(=O)(=O)c1ccccc1)C(=O)N1CCCCC1`, the composite z-score came to 0.876.

`O=C(CS)NCCCCCNC(=O)[C@@H]1C[C@@H]2C(=O)N3CCC[C@H]3C(=O)N2[C@@H]1c1cccc(OCCO)c1`: the composite z-score came out at 0.102.

`COCCOC(=O)N1C(=O)[C@@]2(c3cc(C#CCCO)ccc31)[C@H](C(=O)Nc1nc3ccccc3s1)[C@H]1C(=O)O[C@H](c3ccccc3)[C@H](c3ccccc3)N1[C@@H]2c1ccccc1OCCO` gave a composite z-score of 0.6.

In turn, `C[C@@H]1NC(=O)[C@@]23C(=O)N[C@@H](Cc4ccccc4)C2[C@H](C)[C@@]2(C)O[C@H]2C3/C=C/C/C=C\CNC(=O)[C@@H]2CCCN2C1=O` (stereo not given in full) yielded a composite z-score of -0.044.

`CCC[C@@H]1C[C@@]1(CCC)[C@@H](NC(=O)OCc1ccccc1)c1ccc(-c2ccccc2)cc1` gave a composite z-score of -0.0553.

Consider `CC[C@H]1C2=C3C(CC[C@H]4C(OCc5ccc(F)cc5C(F)(F)F)OC[C@](C)([C@@H]34)N(C(=O)OC(C)(C)C)C2)C(COC)C1COC` (stereo not given in full), for which the composite z-score is -0.207.

For `CC(C)(C)OC(=O)CC[C@@]1(C(=O)NCc2ccccc2)N=C(c2ccc(OCCCO)cc2)O[C@@H]1c1ccccc1N=[N+]=[N-]`, the composite z-score is 0.878.

Regarding `CCC(CC)C(O)C1C=CC2C(=O)N(c3ccccc3)C(=O)C2N1Nc1ccc(C(C)C)cc1` (stereo not given), the composite z-score was 0.152.

As to `C[C@H]1NC(=O)[C@@]23C(=O)N[C@@H](Cc4ccccc4)C2[C@H](C)[C@@]2(C)O[C@H]2C3/C=C/C/C=C\CNC(=O)[C@H](Cc2ccccc2)NC1=O` (stereo not given in full), the composite z-score amounted to 1.22.

`COCCOC(=O)N1C(=O)[C@@]2(c3cc(C#CC4=CCCCC4)ccc31)[C@H](C(N)=O)[C@H]1C(=O)O[C@H](c3ccccc3)[C@H](c3ccccc3)N1[C@@H]2c1ccccc1OCCO`: the composite z-score turned out to be 0.551.

Consider `CCOC(=O)C[C@H]1[C@H](OC(=O)c2cc3ccccc3oc2=O)[C@@H](NC(=O)c2ccc(-c3ccccc3)cc2)c2cc(OCCCO)ccc2N1C(=O)c1ccc2ccccc2n1`, for which the composite z-score is 0.873.

The molecule `COC(=O)[C@@]1(Cc2ccc(F)cc2)[C@H]2c3cc(C(=O)N(C)C)n(Cc4cc(F)cc5c4OCOC5)c3C[C@H]2CN1C(=O)c1ccccc1` had a composite z-score of 0.378.

Molecule `COC(=O)[C@@]1(Cc2ccccc2)[C@@H]2C(=CC(=O)[C@H]2CC(=O)C(=O)N(C)C)CN1C(=O)c1ccccc1` came in with a composite z-score of -0.434.

For the molecule `CN1C(=O)C2C=CC(C(O)c3ccc(F)cc3)N(Nc3ccccc3)C2C1=O` (stereo not given), the composite z-score came to 0.447.

In turn, `CCCC[C@@H]1C[C@H]1[C@@H](NC(=O)c1ccccc1)c1ccc(C(F)(F)F)cc1` returned a composite z-score of 0.337.

On to `COc1ccc([Si](C)(C)[C@H]2[C@H](CCn3cc([C@H](O)c4ccccc4)nn3)O[C@@]3(C(=O)N(Cc4ccc(N5C(=O)c6cccc7cccc5c67)cc4)c4ccccc43)[C@@H]2C)cc1`, for which the composite z-score is -0.162.

On to `C[N+](C)(C)CCCC[C@@H]1NC(=O)[C@H]2C[C@@H](C(=O)NCCCCCCN)[C@@H](c3ccc(O)cc3)N2C1=O`, for which the composite z-score is -0.232.

Molecule `O[C@@H](Cc1ccccc1)[C@@H](/C=C/C1CC1)N(CC#Cc1ccccc1)Cc1cccc(Cl)c1` showed a composite z-score of -1.4.

As for `CCOC(=O)C[C@H]1[C@H](OC(=O)c2ccccc2-c2ccccc2)[C@@H](NC(=O)c2ccc(-c3ccccc3)cc2)c2cc(OCCCO)ccc2N1C(=O)c1ccc2ccccc2n1`, the composite z-score was found to be 0.427.

`CN(C)c1ccc(C(O)C2C=CC3C(=O)N(c4ccccc4)C(=O)C3N2Nc2ccc([N+](=O)[O-])cc2)cc1` (stereo not given) came in with a composite z-score of 0.037.

The molecule `COC(=O)[C@@]1(Cc2ccc(OC)cc2)[C@H]2c3cc(C(=O)N4CCCC4)n(Cc4c(-c5ccccc5)noc4C)c3C[C@H]2CN1C(=O)c1ccccc1` had a composite z-score of 0.658.

For `COc1ccc(-c2nc(-c3ccccc3)c3c(c2C)CO[Si]3(C(C)C)C(C)C)cn1`, the composite z-score is 1.09.

Turning to `O=C1O[C@@H](c2ccccc2)[C@@H](c2ccccc2)N2[C@@H](c3ccc(O)cc3)[C@]3(C(=O)Nc4ccc(C#CC5=CCCCC5)cc43)[C@@H](C(=O)NC[C@H](O)c3ccccc3)[C@H]12`, the composite z-score stood at 1.22.

Turning to `CO[C@H]1O[C@H](CO)[C@@H](OC(=O)Nc2ccccc2-c2ccccc2)[C@H](OC(=O)Nc2ccc3c(c2)OCO3)[C@H]1OC(=O)Nc1ccc2c(c1)OCO2`, the composite z-score was 0.852.

`COC(=O)[C@@]1(Cc2ccc(F)cc2)[C@H]2c3cc(C(=O)N4CCCC4)n(CCN4CNCC4=O)c3C[C@H]2CN1C(=O)c1ccccc1` had a composite z-score of 0.46.

Regarding `CN(C)CCCNC(=O)[C@@H]1c2ccccc2C(=O)N(Cc2ccccc2Cl)[C@H]1c1ccc(CO)cc1`, the composite z-score was -0.611.
